Reference: PubChem BioAssay
For some of these results: Entries with a potency or affinity are not part of this list. The source made the active and inactive calls.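 Rule for the calls, unless noted: active = fluorescence ratio normalized to control raised more than 50% in primary screen plus both repeat runs; inactive = the rest.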

Columns and labels:
[1] = test system: TRPC4 beta (transient receptor potential cation channel C4), mouse; experiment: activators of mouse TRPC4 channel, confirmation, cell-based, Fluo4 calcium, HEK293 TRPC4beta/mu-opioid, duplicates, 10 µM (AID 2426); settings: Fluo4 calcium fluorescence, at 10 µM; active compounds read high
[2] = test system: transient receptor potential cation channel C4 beta (TRPC4), mouse; experiment: activators of mouse TRPC4 channel, confirmation, cell-based, second round, Fluo4, HEK293 TRPC4beta/mu-opioid, 1 µM (AID 2461;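 active = primary screen active and over 50% activation in each of two duplicate runs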); settings: Fluo4 calcium fluorescence, at 1 µM; active compounds read high
[3] = test system: TRPC4 (transient receptor potential cation channel C4 beta), mouse; experiment: positive allosteric modulators of mouse TRPC4, confirmation, cell-based, second round, Fluo-4, HEK293 TRPC4beta/mu-opioid, 1 µM (AID 2554;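 active = primary screen hit whose fluorescence ratio, in both repeats, exceeds the weak agonist control mean by 3 SD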); settings: DAMGO EC20, Fluo-4 calcium flux, at 1 µM; active compounds read high
[4] = test system: TRPC4 beta (transient receptor potential cation channel C4), mouse; experiment: positive allosteric modulators of mouse TRPC4, confirmation, cell-based, Fluo-4, HEK293 TRPC4beta/mu-opioid (AID 2555;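 active = primary screen hit whose calcium fluorescence ratio, in both repeats, exceeds the weak agonist control mean by 3 SD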); settings: DAMGO EC20, Fluo-4 calcium flux, at 10 µM; active compounds read high
[5] = target: Short transient receptor potential channel 4 (Mus musculus) (UniProt Q9QUQ5); experiment: inhibitors of mouse TRPC4 channel, confirmation, cell-based, Fluo4, HEK293 TRPC4beta/mu-opioid (AID 2636;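 active = calcium signal cut by more than 3 SD below the full-agonist control yet still positive, in both repeats and the earlier primary screen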); settings: DAMGO, Fluo4 calcium flux, at 10 µM; active compounds read high
Short transient receptor potential channel 4 (Mus musculus), sequence (Q9QUQ5 whole entry, looked up): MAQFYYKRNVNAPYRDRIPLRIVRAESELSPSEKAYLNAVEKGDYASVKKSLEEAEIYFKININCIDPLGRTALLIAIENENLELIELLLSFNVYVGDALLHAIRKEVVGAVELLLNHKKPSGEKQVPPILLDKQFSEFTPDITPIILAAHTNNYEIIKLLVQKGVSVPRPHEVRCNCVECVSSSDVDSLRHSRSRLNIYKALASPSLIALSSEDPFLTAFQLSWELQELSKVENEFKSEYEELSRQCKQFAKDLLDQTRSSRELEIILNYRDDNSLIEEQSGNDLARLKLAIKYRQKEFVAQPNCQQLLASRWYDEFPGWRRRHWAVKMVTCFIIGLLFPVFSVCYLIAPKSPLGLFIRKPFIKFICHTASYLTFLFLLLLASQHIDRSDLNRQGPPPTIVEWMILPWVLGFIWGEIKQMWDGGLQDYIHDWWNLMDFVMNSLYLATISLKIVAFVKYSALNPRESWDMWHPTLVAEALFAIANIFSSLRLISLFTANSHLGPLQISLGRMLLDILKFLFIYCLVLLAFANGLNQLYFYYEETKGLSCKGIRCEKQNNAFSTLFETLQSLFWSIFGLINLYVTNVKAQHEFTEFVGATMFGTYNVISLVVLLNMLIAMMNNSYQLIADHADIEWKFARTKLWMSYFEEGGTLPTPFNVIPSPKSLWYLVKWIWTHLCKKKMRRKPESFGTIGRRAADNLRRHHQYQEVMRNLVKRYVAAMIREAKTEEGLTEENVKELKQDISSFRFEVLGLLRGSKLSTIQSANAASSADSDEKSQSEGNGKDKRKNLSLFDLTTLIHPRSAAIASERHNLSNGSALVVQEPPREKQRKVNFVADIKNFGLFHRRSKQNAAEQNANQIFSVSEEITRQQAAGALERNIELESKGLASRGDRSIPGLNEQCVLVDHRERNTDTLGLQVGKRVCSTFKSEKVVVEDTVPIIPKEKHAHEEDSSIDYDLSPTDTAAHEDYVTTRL

[6] = target: Short transient receptor potential channel 4 (Mus musculus) (UniProt Q9QUQ5); experiment: inhibitors of mouse TRPC4 channel, confirmation, cell-based, second round, Fluo4, HEK293 TRPC4beta/mu-opioid, 1 µM (AID 2637;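 active = calcium signal ratio cut to more than 3 SD under the fully stimulated control mean yet still positive, in both repeats and the primary screen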;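 for inhibition: percent of integrated ratio relative to wells lacking test compound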); settings: Fluo4 calcium flux, DAMGO, at 1 µM; active compounds read high
[7] = target: Short transient receptor potential channel 4 (Mus musculus) (UniProt Q9QUQ5); experiment: mouse TRPC4 channel activators, dose response, cell-based, HEK293 TRPC4/mu-opioid, Fluo-4 calcium (AID 434937;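 active = primary screen activator hit with a dose response curve and TRPC4 channel activation at any tested dose; inactive = no activation, no dose response, or not a primary hit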)
[8] = target: Short transient receptor potential channel 4 (Mus musculus) (UniProt Q9QUQ5); experiment: TRPC4 positive allosteric modulators, dose response, cell-based, HEK293 TRPC4/mu-opioid, Fluo-4 calcium, EC20 DAMGO (AID 434941;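 active = earlier screen potentiator hit that boosts the TRPC4 ion channel at some dose, with a dose response; inactive = no potentiation, no dose response, or not a prior hit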;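 note: calcium entry triggered by an EC20 dose of DAMGO at the co-expressed mu-opioid receptor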)
[9] = target: Short transient receptor potential channel 6 (Mus musculus) (UniProt Q61143); experiment: inhibition of mouse TRPC6 channel, confirmation, selectivity assay for TRPC4 inhibitor project, cell-based, HEK293, membrane potential dye, duplicate (AID 434948;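 active = active in primary screen and both duplicates, each dropping signal beyond three positive-control SD with fluorescence still positive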); settings: HEK293 TRPC6, membrane potential dye fluorescence, at 10 µM, stimulated with maximal-effect acetylcholine; active compounds read high
Short transient receptor potential channel 6 (Mus musculus), sequence (Q61143 whole entry, looked up): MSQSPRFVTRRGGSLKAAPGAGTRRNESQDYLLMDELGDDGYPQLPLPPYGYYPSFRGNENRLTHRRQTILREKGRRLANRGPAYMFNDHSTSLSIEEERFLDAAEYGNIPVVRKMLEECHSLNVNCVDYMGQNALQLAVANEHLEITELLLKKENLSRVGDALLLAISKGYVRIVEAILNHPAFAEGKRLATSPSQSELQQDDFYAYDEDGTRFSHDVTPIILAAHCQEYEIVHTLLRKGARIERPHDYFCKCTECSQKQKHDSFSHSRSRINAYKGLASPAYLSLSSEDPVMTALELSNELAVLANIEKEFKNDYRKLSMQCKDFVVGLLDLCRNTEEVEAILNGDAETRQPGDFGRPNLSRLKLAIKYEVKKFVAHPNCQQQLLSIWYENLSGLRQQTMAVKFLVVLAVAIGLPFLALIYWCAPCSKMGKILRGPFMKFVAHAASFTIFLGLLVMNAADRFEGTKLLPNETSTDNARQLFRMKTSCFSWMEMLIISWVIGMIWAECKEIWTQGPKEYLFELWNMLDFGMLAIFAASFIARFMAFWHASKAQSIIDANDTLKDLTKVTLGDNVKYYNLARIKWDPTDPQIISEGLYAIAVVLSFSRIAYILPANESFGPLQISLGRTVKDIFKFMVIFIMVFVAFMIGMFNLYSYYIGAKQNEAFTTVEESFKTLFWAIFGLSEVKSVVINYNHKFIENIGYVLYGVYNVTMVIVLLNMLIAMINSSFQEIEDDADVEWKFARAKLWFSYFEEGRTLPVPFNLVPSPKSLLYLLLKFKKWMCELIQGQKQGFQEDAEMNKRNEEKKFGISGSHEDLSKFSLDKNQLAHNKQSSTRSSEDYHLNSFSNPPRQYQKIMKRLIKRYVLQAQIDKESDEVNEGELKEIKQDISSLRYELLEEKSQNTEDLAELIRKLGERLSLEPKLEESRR

[10] = target: Short transient receptor potential channel 6 (Mus musculus) (UniProt Q61143); experiment: activation of mouse TRPC6 channel, confirmation, selectivity assay for TRPC4 activator project, cell-based, HEK293, membrane potential dye, duplicate (AID 434950;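 active = membrane potential signal rise above negative control mean plus 3 SD in both duplicates, also active in the earlier TRPC4 screen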); settings: HEK293 TRPC6, membrane potential fluorescence, at 10 µM; active compounds read high
[11] = target: Short transient receptor potential channel 6 (Mus musculus) (UniProt Q61143); experiment: TRPC6 potentiation by TRPC4 potentiator hits, confirmation, selectivity assay for TRPC4 potentiator project, HEK293 cells, membrane potential dye, duplicate (AID 434952;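 active = compound raising the membrane signal above positive-control mean plus 3 SD in both repeats, and a primary screen hit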); settings: HEK293 TRPC6, membrane potential dye fluorescence, at 10 µM, maximal acetylcholine added after compound; active compounds read high
[12] = target: Short transient receptor potential channel 4 (Mus musculus) (UniProt Q9QUQ5); experiment: calcium flux activators in TRPC4/5HT1a cells, counter-screen for TRPC4 activator project, cell-based, second counter screen, HEK293 TRPC4/5HT1a, Fluo-4 (AID 434977;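 active = calcium signal rise above buffer-control mean plus 5 SD in both duplicates, and also a hit in the primary screen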); settings: Fluo-4 calcium flux, at 10 µM; active compounds read high
[13] = calcium flux inhibitors in TRPC4/5HT1a cells, confirmation, counter-screen for TRPC4 inhibitor project, cell-based, second counter screen, HEK293 TRPC4/5HT1a, Fluo-4 (AID 434978;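 active = primary screen active whose calcium signal fell more than 3 SD beyond the full-serotonin control mean in both duplicate plates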); settings: Fluo-4 calcium flux, at 10 µM, serotonin added to trigger calcium flux; active compounds read high
[14] = test system: TRPC4 (mouse), co-expressed with 5HT1a in HEK293; experiment: calcium flux potentiators in TRPC4/5HT1a cells, confirmation, counter-screen for TRPC4 potentiator project, cell-based, second counter screen, HEK293 TRPC4/5HT1a, Fluo-4 (AID 434979;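 active = signal rise over 3 SD above mean of control wells given weak agonist, in both repeats and first screen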); settings: Fluo-4 calcium flux, at 10 µM, serotonin added at its EC20 dose; active compounds read high
[15] = calcium flux activation in mu-opioid HEK293 cells, confirmation, counter-screen for TRPC4 activator project, cell-based, HEK293 mu-opioid receptor line (AID 449723;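 active = hit in primary screen, with calcium signal over 5 SD above buffer well mean in both duplicates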;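 note: counter screen cells carry the mu-opioid receptor alone and lack TRPC4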); settings: Fluo-4 calcium fluorescence, at 10 µM; active compounds read high
[16] = calcium flux enhancement in mu-opioid HEK293 cells, confirmation, counter-screen for TRPC4 allosteric potentiator project, cell-based, HEK293 mu-opioid receptor line (AID 449724;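 active = calcium signal rise more than 3 SD above the low-dose agonist control mean, in both duplicate plates and the primary screen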); settings: Fluo-4 calcium flux, at 10 µM, compound added before EC20 DAMGO stimulus; active compounds read high

Measured: inhibition

O=C(COC(=O)C1CC1)Nc1nc(-c2ccc(F)c(F)c2)cs1
active: [5] 70% | [13] 41.5%
inactive: all other assays above

CCC(O)(c1ccc(OC)cc1)C(CN1CCOCC1)c1ccccc1 (stereo unspecified)
active: [5] 92% | [6] 52% | [13] 14.9%
inactive: all other assays above

O=C(CCN1CCc2ccccc2C(O)(c2ccccc2)C1)c1ccc2c(c1)OCCO2 (stereo unspecified)
active: [13] 39.2%
inactive: all other assays above

c1ccc(-c2nc(NCc3ccco3)c3ccccc3n2)nc1
active: [5] 93% | [6] 74% | [9] 34.5% | [13] 22.1%
inactive: all other assays above

CCOC(=O)C1(CCOc2ccccc2)CCN(Cc2cccs2)CC1
active: [5] 80%
inactive: all other assays above

CNC(=O)COc1ccc2oc3c(c2c1)CCCC3
active: [5] 74% | [6] 49% | [13] 31.4%
inactive: all other assays above

COc1ccc2nc(NCc3ccccc3)[nH]c2c1
active: [5] 94% | [6] 50% | [13] 23.6%
inactive: all other assays above

CC(C)C(NC(=O)c1ccc(C(C)(C)C)cc1)C(=O)NCC(c1ccccc1)N(C)C (stereo unspecified)
active: [5] 82% | [6] 70%
inactive: all other assays above

Cc1ccccc1OCCn1c(C)nc2ccccc21
active: [5] 36% | [6] 57% | [13] 13.3%
inactive: all other assays above

CCn1c(=O)n(CCOC)c(=O)c2c3c(sc21)CCCC3
active: [5] 91% | [6] 58% | [13] 16.2%
inactive: all other assays above

O=C(c1cccc(C(=O)N2CCN(c3ccc(F)cc3)CC2)c1)N1CCN(c2ccc(F)cc2)CC1
active: [5] 88% | [6] 53% | [13] 42%
inactive: all other assays above

CCc1ccc2nc3nc(C)cc(C)c3c(N)c2c1
active: [5] 96% | [6] 41% | [9] 27% | [13] 15.6%
inactive: all other assays above

Cc1[nH]nc(-c2ccc(O)cc2O)c1-c1ccc(Cl)cc1
active: [5] 86% | [13] 23.5%
inactive: all other assays above

Oc1ccc(CN2CCc3ccccc3C2)c2cccnc12
active: [5] 97% | [6] 45% | [9] 58% | [13] 19.6%
inactive: all other assays above

CC(/C=C1\SC(=S)N(C(C(=O)O)C(C)C)C1=O)=C\c1ccccc1 (stereo unspecified)
active: [5] 99% | [13] 16%
inactive: all other assays above

c1csc(-c2nc(NCC3CCCO3)c3ccccc3n2)c1 (stereo unspecified)
active: [5] 79% | [13] 28%
inactive: all other assays above
